Here are results for 14 compounds from PubChem BioAssay (Tox21).

Assay [1] is described as follows: Caspase-3/7 induction in CHO-K1 cells by small molecules, qHTS assay (AID 1346980). Note: % is set by controls: 0 for no effect and ±100 for the full control effect; nearly all actives have a fitted effect of over 15% in size. To be noted: CHO-K1 caspase-3/7 induction, Caspase-Glo luminescence, 17 h; series mostly up to 92.4 µM. An outline of the steps: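 Wild-type CHO-K1 cells exposed to compounds for 17hr at 37 C, 5% CO2. Caspase-3/7 activity then measured by Caspase-Glo 3/7 luminescence after 30min at room temperature.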

The target of assay [2] is Nuclear receptor subfamily 1 group I member 2 (Homo sapiens) (UniProt O75469). Briefly: Human pregnane X receptor (PXR) small molecule agonists, qHTS assay (AID 1346982). For activation: % is set by controls: 0 for no effect and ±100 for the full control effect. Note: nearly all actives have a fitted effect of over 35% in size. Note: potency is the fitted concentration of half-maximal effect. Particulars: PXR-Luc HepG2, CYP3A4 luciferase reporter, 24 h; series mostly up to 92.4 µM. An outline of the steps:
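PXR-Luc HepG2 reporter cells (CYP3A4-driven luciferase) in 5% charcoal-stripped FBS medium, plated 5 h before compound addition, then treated 24 h at 37C. Luciferase read by ONE-Glo luminescence after 30 min at room temperature.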
For orientation: Quantitative high-throughput screening tests each substance at several concentrations.

The target of assay [3] is Nuclear receptor subfamily 1 group I member 2 (Rattus norvegicus) (UniProt Q9R1A7). Briefly: Rat pregnane X receptor (rPXR) activation by small molecules, qHTS assay (AID 1346983). Note: % is set by controls: 0 for no effect and ±100 for the full control effect; nearly all actives have a fitted effect of over 20% in size. To be noted: rPXR luciferase reporter cells, One-Glo luminescence, 24 h; max activation: hits give high values. A digest of the protocol: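 Cell-based rPXR activation assay: rPXR cells, 2,000 per well, rested 5hr at 37 C, then exposed to compounds in DMSO for 24 hr at 37 C. Luciferase activity read by One-Glo luminescence after 30 min at room temperature.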
Chain of Nuclear receptor subfamily 1 group I member 2 (Rattus norvegicus) (Q9R1A7 whole entry, looked up): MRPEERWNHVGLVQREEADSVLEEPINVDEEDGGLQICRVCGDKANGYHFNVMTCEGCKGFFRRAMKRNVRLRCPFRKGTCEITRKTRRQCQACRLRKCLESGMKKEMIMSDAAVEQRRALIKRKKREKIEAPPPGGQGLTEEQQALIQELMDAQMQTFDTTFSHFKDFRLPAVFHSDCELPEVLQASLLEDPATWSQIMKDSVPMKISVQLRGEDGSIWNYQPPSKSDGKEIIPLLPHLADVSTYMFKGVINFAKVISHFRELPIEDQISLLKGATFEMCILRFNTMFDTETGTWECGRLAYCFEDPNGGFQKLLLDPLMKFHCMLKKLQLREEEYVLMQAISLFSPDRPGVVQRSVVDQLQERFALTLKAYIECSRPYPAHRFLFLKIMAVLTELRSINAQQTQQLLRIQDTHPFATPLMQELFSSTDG

Assay [4] addresses Nuclear receptor subfamily 1 group I member 2 (Homo sapiens) (UniProt O75469). Briefly: CYP3A4 induction through human pregnane X receptor (PXR) by small molecules, qHTS assay (AID 1346984). Note: % is set by controls: 0 for no effect and ±100 for the full control effect; nearly all actives have a fitted effect of over 40% in size. Particulars: DPX-2 HepG2 PXR, CYP3A4-luciferin luminescence, 24 h; series mostly up to 46.1 µM. An outline of the steps:
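DPX-2 HepG2 cells carrying a PXR response element and CYP3A4-promoter luciferase construct, treated with compounds 24 hr at 37C. Then P450-Glo CYP3A4 Luciferin-IPA substrate (3uM final) for 3 hr at 37C, One-Glo added, luminescence read.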

The target is the same in assay [5]. Briefly: Human pregnane X receptor (PXR) activation by small molecules, qHTS assay (AID 1346985). For activation: % is set by controls: 0 for no effect and ±100 for the full control effect. Note: nearly all actives have a fitted effect of over 40% in size. Note: potency is the fitted concentration of half-maximal effect. To be noted: DPX-2 HepG2 CYP3A4-luciferase, 24 h; series mostly up to 38.3 µM. An outline of the steps:
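DPX-2 cells (HepG2 co-transfected with a PXR response element and a CYP3A4-promoter luciferase construct) were seeded at 2,000 per well, rested 5 hr at 37C, then exposed to DMSO-dissolved compounds for 24 hr. Activation was read as luciferase luminescence.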

Assay [6] deals with Cytochrome P450 2D6 (Homo sapiens) (UniProt P10635). As to the kind of experiment: Cytochrome P450 Family 2 Subfamily D Member 6 (CYP2D6) small molecule antagonists: luciferase reporter qHTS assay (AID 1671196). Note: nearly all actives have a fitted effect of over 50% in size. Note: potency is the fitted concentration of half-maximal effect. Particulars: P450-Glo CYP2D6 enzyme assay, luciferin luminescence, 1 h; series mostly up to 115 µM. An outline of the steps: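 Cell-free P450-Glo system: CYP2D6 with proluciferin substrate was pre-incubated with compound for 10 min, then reacted with NADPH regeneration for 1 h at room temperature. Luciferin product was detected after 20 min, and data were reported as relative luminescence units.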
Chain of Cytochrome P450 2D6 (Homo sapiens) (P10635 whole entry, looked up): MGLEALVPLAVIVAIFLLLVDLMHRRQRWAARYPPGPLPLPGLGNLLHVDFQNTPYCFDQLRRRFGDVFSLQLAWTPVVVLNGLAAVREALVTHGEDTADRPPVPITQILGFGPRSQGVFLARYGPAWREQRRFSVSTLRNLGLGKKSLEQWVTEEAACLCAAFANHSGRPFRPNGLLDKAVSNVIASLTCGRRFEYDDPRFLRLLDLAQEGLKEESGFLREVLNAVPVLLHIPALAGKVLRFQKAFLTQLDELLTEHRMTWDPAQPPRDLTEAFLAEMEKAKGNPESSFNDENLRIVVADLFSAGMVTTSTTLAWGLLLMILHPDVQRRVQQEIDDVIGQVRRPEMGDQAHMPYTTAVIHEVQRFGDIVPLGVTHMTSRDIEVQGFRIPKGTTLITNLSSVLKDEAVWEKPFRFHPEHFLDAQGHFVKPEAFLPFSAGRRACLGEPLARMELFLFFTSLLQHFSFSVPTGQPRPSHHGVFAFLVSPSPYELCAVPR
(A reporter such as luciferase makes a cellular process visible.)

For assay [7], the target named is Cytochrome P450 2C19 (Homo sapiens) (UniProt P33261). Briefly: Cytochrome P450 Family 2 Subfamily C Member 19 (CYP2C19) small molecule antagonists: luciferase reporter qHTS assay (AID 1671197). Note: nearly all actives have a fitted effect of over 65% in size. Note: potency is the fitted concentration of half-maximal effect. Particulars: P450-Glo CYP2C19 enzyme, luciferin luminescence, 1 h; series mostly up to 52.9 µM. A digest of the protocol:
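Luminescent readout of CYP2C19 activity: luciferin product detected 20 min after adding detection reagent. Before that, compound and enzyme-substrate mix preincubated 10 min at room temperature; NADPH-regenerating system started a 1 h, 37C reaction. Ketoconazole as positive control.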

The target in assay [8] is Cytochrome P450 2C9 (Homo sapiens) (UniProt P11712). As to the kind of experiment: Cytochrome P450 Family 2 Subfamily C Member 9 (CYP2C9) small molecule antagonists: luciferase reporter qHTS assay (AID 1671198). Note: nearly all actives have a fitted effect of over 50% in size. Note: potency is the fitted concentration of half-maximal effect. Particulars: P450-Glo CYP2C9 enzyme assay, luciferin luminescence; series mostly up to 53 µM. An outline of the steps:
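P450-Glo proluciferin substrate with CYP2C9 enzyme; 10 min RT preincubation, then NADPH regeneration 1 h at 37C; luciferin detection reagent 20 min RT, luminescence in relative luminescence units.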

In assay [9] the target is Cytochrome P450 1A2 (Homo sapiens) (UniProt P05177). Briefly: Cytochrome P450 Family 1 Subfamily A Member 2 (CYP1A2) small molecule antagonists: luciferase reporter qHTS assay (AID 1671199). For activity change, negative = inhibition: % is set by controls: 0 for no effect and ±100 for the full control effect. Note: nearly all actives have a fitted effect of over 50% in size. Note: potency is the fitted concentration of half-maximal effect. To be noted: P450-Glo CYP1A2 enzyme, luciferin luminescence, 1 h; series mostly up to 53 µM. A digest of the protocol: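 P450-Glo CYP1A2 enzyme–proluciferin substrate mix with compound 10 min at room temperature, then NADPH regeneration 1 h at room temperature. Luciferin detection reagent added, luminescence read after 20 min; furafylline positive control.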
Chain of Cytochrome P450 1A2 (Homo sapiens) (P05177 whole entry, looked up): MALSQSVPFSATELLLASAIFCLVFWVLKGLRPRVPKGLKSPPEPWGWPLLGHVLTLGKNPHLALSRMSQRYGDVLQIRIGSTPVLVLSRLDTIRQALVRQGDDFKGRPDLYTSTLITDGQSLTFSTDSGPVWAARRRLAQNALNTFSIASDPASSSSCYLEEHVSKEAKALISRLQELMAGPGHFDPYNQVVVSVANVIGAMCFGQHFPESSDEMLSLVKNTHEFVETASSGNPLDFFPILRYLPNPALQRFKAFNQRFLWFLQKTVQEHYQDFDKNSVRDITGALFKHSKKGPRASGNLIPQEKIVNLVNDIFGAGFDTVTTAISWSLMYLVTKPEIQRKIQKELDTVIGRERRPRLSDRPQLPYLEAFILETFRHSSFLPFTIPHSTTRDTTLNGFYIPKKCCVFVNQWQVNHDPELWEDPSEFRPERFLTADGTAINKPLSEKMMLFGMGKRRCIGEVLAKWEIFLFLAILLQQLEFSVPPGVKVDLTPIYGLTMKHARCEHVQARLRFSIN

Assay [10] addresses Voltage-gated inwardly rectifying potassium channel KCNH2 (Homo sapiens) (UniProt Q12809). As to the kind of experiment: Human Ether-a-go-go-Related Gene (hERG) channel small molecule antagonists: fluorescence cell-based qHTS assay (AID 1671200). Note: nearly all actives have a fitted effect of over 50% in size. Note: potency is the fitted concentration of half-maximal effect. Particulars: hERG-U2OS cells, FluxOR thallium flux fluorescence; series mostly up to 76.8 µM. A digest of the protocol: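 Cell line hERG-U2OS; dye FluxOR II, 1 h RT dark; Tl+ stimulus; ex 480/em 540 nm, read each second for 2 min.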

Assay [11] has as its target Cytochrome P450 3A4 (Homo sapiens) (UniProt P08684). As to the kind of experiment: Cytochrome P450 Family 3 Subfamily A Member 4 (CYP3A4) small molecule antagonists: luciferase reporter qHTS assay (AID 1671201). For activity change, negative = inhibition: % is set by controls: 0 for no effect and ±100 for the full control effect. Note: nearly all actives have a fitted effect of over 50% in size. Note: potency is the fitted concentration of half-maximal effect. Particulars: P450-Glo CYP3A4 enzyme, luciferin luminescence, 1 h; series mostly up to 115 µM. An outline of the steps: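 Room-temperature assay throughout: 10 min compound–enzyme/substrate preincubation, 1 h reaction after NADPH regeneration solution, 20 min detection. Luciferin formed from proluciferin substrate is quantified by luminescence.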

A short description of assay [12]: Caspase-3/7 induction in CHO-K1 cells by small molecules, qHTS cell viability counter screen (AID 1346979). Note: potency is the fitted concentration of half-maximal effect; nearly all actives have a fitted effect of over 35% in size. To be noted: CellTiter-Fluor fluorescence, 17 h; series mostly up to 92.4 µM. A digest of the protocol:
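Multiplexed with Caspase-Glo 3/7 in CHO-K1 cells, this counter screen added CellTiter-Fluor after 16hr of compound exposure and recorded fluorescence 1hr later.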

Assay [13] is described as follows: Caspase-3/7 induction in HepG2 cells by small molecules, qHTS cell viability counter screen (AID 1346981). Note: nearly all actives have a fitted effect of over 30% in size. Note: potency is the fitted concentration of half-maximal effect. To be noted: CellTiter-Fluor fluorescence, 17 h; series mostly up to 92.4 µM. An outline of the steps:
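Wild-type HepG2 cells, 2,000/well, settled 5 hr at 37 C, 5% CO2 before compound addition. Viability read by CellTiter-Fluor fluorescence, reagent added after 16 hr compound exposure, then 1 hr at 37C, in the same wells as the caspase read.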

“And” between values parts separate entries of the source, which are not always exact repeats. Equal values may be shown once. Records with an inconclusive call do not appear. The source made the active and inactive calls. Calls come from the whole dose curve; as a rule, active = well fitted curve in the direction sought with a large enough effect in the repeat runs; inconclusive = weak or mixed curves; inactive = no such curve, though single readings can be large; an effect the other way counts as inactive or inconclusive.

Chain of Cytochrome P450 3A4 (Homo sapiens) (P08684 whole entry, looked up): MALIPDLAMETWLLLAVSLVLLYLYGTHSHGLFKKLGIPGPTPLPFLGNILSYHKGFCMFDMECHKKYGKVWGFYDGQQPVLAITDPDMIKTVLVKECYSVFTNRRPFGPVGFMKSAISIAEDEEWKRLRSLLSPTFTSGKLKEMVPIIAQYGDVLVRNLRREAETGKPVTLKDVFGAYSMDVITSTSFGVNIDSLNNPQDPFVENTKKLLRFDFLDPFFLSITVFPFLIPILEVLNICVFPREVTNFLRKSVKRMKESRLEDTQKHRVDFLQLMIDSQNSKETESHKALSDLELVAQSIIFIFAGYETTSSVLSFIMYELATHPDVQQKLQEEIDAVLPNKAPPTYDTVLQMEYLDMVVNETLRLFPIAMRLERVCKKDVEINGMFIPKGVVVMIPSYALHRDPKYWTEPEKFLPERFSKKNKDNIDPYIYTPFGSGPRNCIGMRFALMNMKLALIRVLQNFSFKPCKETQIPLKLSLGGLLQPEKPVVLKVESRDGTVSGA
Chain of Voltage-gated inwardly rectifying potassium channel KCNH2 (Homo sapiens) (Q12809 whole entry, looked up): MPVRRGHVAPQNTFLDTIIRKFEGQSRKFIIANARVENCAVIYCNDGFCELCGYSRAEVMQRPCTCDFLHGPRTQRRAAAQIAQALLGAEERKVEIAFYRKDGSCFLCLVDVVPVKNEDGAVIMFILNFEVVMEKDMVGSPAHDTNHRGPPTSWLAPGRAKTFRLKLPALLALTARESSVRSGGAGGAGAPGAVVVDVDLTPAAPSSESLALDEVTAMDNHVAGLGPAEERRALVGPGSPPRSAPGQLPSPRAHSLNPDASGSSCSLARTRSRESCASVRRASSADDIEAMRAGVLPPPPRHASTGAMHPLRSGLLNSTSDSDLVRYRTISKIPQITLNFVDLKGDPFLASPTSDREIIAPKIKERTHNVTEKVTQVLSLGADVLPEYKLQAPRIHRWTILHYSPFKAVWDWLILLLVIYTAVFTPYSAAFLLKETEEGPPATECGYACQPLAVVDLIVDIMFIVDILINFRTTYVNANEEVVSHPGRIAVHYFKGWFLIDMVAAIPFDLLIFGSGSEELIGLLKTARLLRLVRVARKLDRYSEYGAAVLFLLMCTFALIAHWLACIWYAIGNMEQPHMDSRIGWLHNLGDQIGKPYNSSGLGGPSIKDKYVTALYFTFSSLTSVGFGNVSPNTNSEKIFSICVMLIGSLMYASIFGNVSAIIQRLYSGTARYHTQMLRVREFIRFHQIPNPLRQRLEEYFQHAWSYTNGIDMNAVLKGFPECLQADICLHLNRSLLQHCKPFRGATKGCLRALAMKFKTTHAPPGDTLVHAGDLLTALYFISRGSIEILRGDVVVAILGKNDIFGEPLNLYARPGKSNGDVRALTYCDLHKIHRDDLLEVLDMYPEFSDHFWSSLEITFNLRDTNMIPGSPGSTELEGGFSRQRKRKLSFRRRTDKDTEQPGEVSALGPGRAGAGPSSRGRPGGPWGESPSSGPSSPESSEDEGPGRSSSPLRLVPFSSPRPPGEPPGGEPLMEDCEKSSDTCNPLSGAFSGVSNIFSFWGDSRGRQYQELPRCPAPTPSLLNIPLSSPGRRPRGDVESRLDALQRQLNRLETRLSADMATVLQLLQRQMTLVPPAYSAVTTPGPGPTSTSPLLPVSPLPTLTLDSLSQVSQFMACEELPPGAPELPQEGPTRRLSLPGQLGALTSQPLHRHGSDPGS
Chain of Cytochrome P450 2C19 (Homo sapiens) (P33261 whole entry, looked up): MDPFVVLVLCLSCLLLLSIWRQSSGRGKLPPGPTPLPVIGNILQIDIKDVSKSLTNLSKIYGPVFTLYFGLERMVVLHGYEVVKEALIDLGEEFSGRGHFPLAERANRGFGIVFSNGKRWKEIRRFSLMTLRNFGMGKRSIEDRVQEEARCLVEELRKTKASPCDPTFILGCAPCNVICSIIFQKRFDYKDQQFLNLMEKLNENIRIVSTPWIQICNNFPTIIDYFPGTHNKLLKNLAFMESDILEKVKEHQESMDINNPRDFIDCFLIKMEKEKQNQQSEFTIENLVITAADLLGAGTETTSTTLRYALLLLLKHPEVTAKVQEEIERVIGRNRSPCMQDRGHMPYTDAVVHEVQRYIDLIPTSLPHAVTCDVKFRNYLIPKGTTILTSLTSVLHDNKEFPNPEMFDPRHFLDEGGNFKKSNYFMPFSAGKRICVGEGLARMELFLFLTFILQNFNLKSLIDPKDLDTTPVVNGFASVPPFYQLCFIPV
Chain of Cytochrome P450 2C9 (Homo sapiens) (P11712 whole entry, looked up): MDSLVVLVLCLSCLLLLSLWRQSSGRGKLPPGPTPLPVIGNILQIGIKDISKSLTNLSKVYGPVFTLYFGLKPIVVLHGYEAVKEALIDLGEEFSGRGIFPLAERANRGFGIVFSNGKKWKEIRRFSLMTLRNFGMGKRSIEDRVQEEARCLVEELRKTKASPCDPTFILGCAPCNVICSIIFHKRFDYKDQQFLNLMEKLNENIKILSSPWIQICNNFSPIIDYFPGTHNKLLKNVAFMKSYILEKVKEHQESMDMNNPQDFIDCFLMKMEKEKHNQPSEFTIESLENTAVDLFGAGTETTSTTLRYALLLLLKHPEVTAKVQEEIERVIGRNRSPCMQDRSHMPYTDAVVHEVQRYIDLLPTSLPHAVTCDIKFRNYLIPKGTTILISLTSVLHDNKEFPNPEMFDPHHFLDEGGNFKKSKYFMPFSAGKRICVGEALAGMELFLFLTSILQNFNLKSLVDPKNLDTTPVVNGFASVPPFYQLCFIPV
Chain of Nuclear receptor subfamily 1 group I member 2 (Homo sapiens) (O75469 whole entry, looked up): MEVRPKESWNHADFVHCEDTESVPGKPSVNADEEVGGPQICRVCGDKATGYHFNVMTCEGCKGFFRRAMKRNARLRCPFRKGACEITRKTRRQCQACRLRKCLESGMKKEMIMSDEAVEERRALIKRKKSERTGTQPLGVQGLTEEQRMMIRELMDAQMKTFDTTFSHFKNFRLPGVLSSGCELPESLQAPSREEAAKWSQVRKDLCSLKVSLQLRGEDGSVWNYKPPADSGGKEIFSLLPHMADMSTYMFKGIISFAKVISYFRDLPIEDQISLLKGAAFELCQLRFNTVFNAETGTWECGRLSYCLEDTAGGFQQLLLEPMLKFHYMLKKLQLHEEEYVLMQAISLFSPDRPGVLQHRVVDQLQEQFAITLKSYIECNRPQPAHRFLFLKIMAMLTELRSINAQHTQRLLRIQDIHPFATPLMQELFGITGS

As to `CCCCCCCCOc1ccccc1C(=O)Nc1ccc(C(=O)OCC[N+](C)(CC)CC)cc1`, the Potency entry in [1], in [2], in assay [4], in [5] and in assay [9] was “inactive” throughout. The max activation in [3] was 0.409% (inactive). Also, the Potency was 38.9 µM (active) in [6], 3.89 µM (active) in assay [7] and 4.36 µM (active) in assay [8].
In the case of `Cc1cc(CCN2CCN(c3nsc4ccccc34)CC2)cc2c1NC(=O)CC2(C)C`, in assay [1], the Potency result is “inactive”. For the same compound, the Potency in [2] was 19.3 µM (active); in assay [6] it was 17.8 µM (active); in assay [9], 35.6 µM (active); in [10] it was 21.9 µM (active); in assay [11], 17.8 µM (active).
On to `[O-][n+]1ccccc1SSc1cccc[n+]1[O-]`, for which the caspase-3/7 activation in [1] was -5.93% [at 19 µM] (inactive). Also, the activation in assay [2] is -49.4% [at 19 µM] (inactive). Moreover, in assay [3], the max activation is -9.36% (inactive). Moreover, the Potency entry in assay [4] is “inactive”. Moreover, the Potency in assay [5] was 11.2 µM (active); in assay [6], 2.13 µM (active); in [7], 0.536 µM (active); in assay [8] it was 1.51 µM (active); in [9] it was 2.81 µM (active). Besides, the activity change, negative = inhibition in [11] is 7.02% [at 23.6 µM] (inactive).
Take `C/C=C(\C)C(=O)OCc1ccccc1`: the Potency result in assay [1], in assay [2], in [6], in assay [7], in assay [8] and in assay [10] was “inactive” throughout. Further, in assay [11], the Potency entry is “inactive”. Besides, in assay [9], the Potency was 35.6 µM (active).
Take `Cc1nc(-c2ccc3c(c2)CCN(CCC2CCC(NC(=O)/C=C/c4ccc(F)cc4)CC2)CC3)no1` (centres undefined): the Potency result in assay [1], in assay [2], in [6], in assay [7], in assay [9] and in assay [11] was “inactive” throughout. The Potency in assay [10] was 0.873 µM (active).
On to `CC1=C(C(=O)OC(C)C)C(c2cccc([N+](=O)[O-])c2)C(C(=O)OC2CN(C(c3ccccc3)c3ccccc3)C2)=C(N)N1` (centres undefined), for which the Potency in assay [12] was 21.1 µM (active); in assay [13], 33.5 µM (active); in [2], 9.44 µM (active); in assay [5] it was 7.08 µM (active); in [7], 1.74 µM (active); in [8], 1.38 µM (active). Also, the Potency result in assay [4] was “inactive”.
In the case of `O=c1c(-c2ccccc2)c1-c1ccccc1`, the Potency is 16.8 µM (active) in assay [12]; 11.9 µM (active) in assay [2]; 7.76 µM (active) in assay [7]; 17.4 µM (active) in assay [8]; 1.15 µM (active) in assay [9]. Also, the Potency entry in assay [4], in assay [5] and in [10] was “inactive” in each case.
In the case of `CCCCN(CCCC)c1ccc(C(=O)c2ccccc2C(=O)O)c(O)c1`, the Potency in [2] is 61.7 µM (active); in assay [8], 6.39 µM (active); in [9], 63.9 µM (active). Further, the Potency entry in [6] was “inactive”.
Turning to `CNCc1cc(F)ccc1Oc1ccc(Cl)c(Cl)c1`, the Potency entry in assay [1] and in assay [2] was “inactive” each time. In addition, the Potency in assay [6] was 1.78 µM (active); in assay [9], 1 µM (active).
On to `Cc1c(C)c2c(c(C)c1O)CCC(C)(COc1ccc(CC3SC(=O)NC3=O)cc1)O2` (centres undefined), for which the Potency entry in assay [1], in [13], in [6] and in [9] was “inactive” throughout. The max activation in assay [3] is -5.73% (inactive). Further, the Potency in assay [8] was 5.03 µM (active) and 4.9 µM (active).
Take `N/C(=N\N=C\c1ccc(Cl)cc1)N/N=C/c1ccc(Cl)cc1`: the Potency entry in assay [1], in assay [4] and in [5] was “inactive” in each case. For the same compound, the Potency in [2] was 11.9 µM (active); in assay [7], 2.19 µM (active); in [8], 13.8 µM (active); in assay [9], 3.63 µM (active); in [10], 2.39 µM (active).
On to `CCCCCCCCCCCCCCCC[N+](C)(C)CCN(Cc1ccc(OC)cc1)c1ncccn1`, for which the Potency in assay [12] is 26.6 µM (active); in [6], 15.5 µM (active); in assay [8] it was 30.9 µM (active); in [10], 0.338 µM (active). For the same compound, the Potency result in assay [2], in [4], in [5] and in [9] was “inactive” in each case.
`O=C1Cc2cc(CCN3CCN(c4nsc5ccccc45)CC3)c(Cl)cc2N1`: the Potency result in assay [1], in assay [13], in assay [5] and in assay [6] was “inactive” each time. For the same compound, the Potency was 21.9 µM (active) in [7] and 27.5 µM (active) in assay [8].
Take `CCCCCCCCCCCCCCCC(=O)OC[C@H](O)[C@H]1OC(=O)C(O)=C1O`: the Potency result in assay [1], in [13], in assay [2], in assay [6], in assay [9] and in assay [10] was “inactive” each time. Besides, the Potency entry in [11] is “inactive”. In [7], the Potency was 79.6 µM (active).
